Read-out in assay [1]: Monocyte Chemoattractant Protein-1 (MCP1), CCL2 (gene 6347)
Briefly: BSK_SAg_MCP1: BioMAP Diversity Plus: SAg Assay for Monocyte Chemoattractant Protein-1 (MCP1) Biomarker Activity (AID 2283090). The following applies: primary human HUVEC with PBMC; actives raise or lower the signal. Summed up: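 Values derive from bidirectional fitting of ELISA-measured MCP1 against DMSO controls. Readings were taken 24 h after dosing human vascular endothelial cells co-cultured with peripheral blood mononuclear cells under superantigen stimulation.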

Read-out in assay [2]: E-selectin (Homo sapiens) (UniProt P16581)
In words: BSK_SAg_Eselectin: BioMAP Diversity Plus: SAg Assay for Eselectin Biomarker Activity (AID 2283091). The following applies: primary human HUVEC with PBMC; actives raise or lower the signal. Put shortly:
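Human umbilical vein endothelial cells co-cultured with peripheral blood mononuclear cells, SAg system. E-selectin is measured by ELISA 24 h after dosing and fitted bidirectionally against DMSO. Cytotoxicity is checked by SRB staining of parallel cultures.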

Read-out in assay [3]: Monokine induced gamma interferon (MIG), CXCL9 (gene 4283)
In words: BSK_SAg_MIG: BioMAP Diversity Plus: SAg Assay for Monokine induced gamma interferon (MIG) Biomarker Activity (AID 2283092). The following applies: primary human HUVEC with PBMC; actives raise or lower the signal. Summed up:
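Endothelial cells and PBMC were co-cultured, exposed to test chemicals, and sampled 24 h later. MIG was measured by ELISA, and responses were fitted in both directions relative to DMSO.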

Assay [4] in a line: BSK_SAg_PBMCCytotoxicity: PBMC Cytotoxicity Assessment in the BioMAP Diversity Plus: SAg Assay (AID 2283093).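 For AC50: PBMC superantigen activated with SEB plus TSST-1 one hour after compound addition.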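 Note: PBMC viability measured as Alamar Blue reduction fluorescence at 546/580 nm; fitted both ways against DMSO so a hit may be loss or gain of signal.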 The following applies: primary human HUVEC with PBMC. Summed up: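 Alamar Blue reduction (6 h, ex/em 546/580 nm) read after 90 h culture of PBMC pre-dosed 1 h then stimulated with SEB plus TSST-1, 20 ng/mL each. Gain or loss of signal fitted relative to DMSO.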
Read-out in assay [5]: Interleukin-8 (IL8), CXCL8 (gene 3576)
Briefly: BSK_SAg_IL8: BioMAP Diversity Plus: SAg Assay for Interleukin-8 (IL8) Biomarker Activity (AID 2283094). The following applies: primary human HUVEC with PBMC; actives raise or lower the signal. Put shortly:
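ELISA readout of IL-8 from a superantigen-activated endothelial/PBMC primary human co-culture, taken 24 h post-dosing and fitted in both directions against DMSO; parallel SRB total-protein staining flags overt cytotoxicity.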

Assay [6] in a line: BSK_SAg_Proliferation: Cell Proliferation Assessment in the BioMAP Diversity Plus: SAg Assay (AID 2283095).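 Note: relative cell number as total protein by SRB absorbance in sub-confluent culture.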 The conditions noted are these: primary human HUVEC with PBMC. Summed up:
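Relative cell number in the endothelial cell/PBMC co-culture was quantified at 96 h by SRB staining (0.1% SRB, 10% TCA fixation, read at 560 nm). Curves were fitted in both directions relative to DMSO baseline.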

Assay [7] is described as follows: BSK_SAg_SRB: Viability Assessment in the BioMAP Diversity Plus: SAg Assay (AID 2283096).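 Note: cells read one day after compound addition; hits may be either gain or loss of signal compared with DMSO.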 The conditions noted are these: primary human HUVEC with PBMC. Put shortly:
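SRB absorbance at 560 nm served as the viability read-out. Cells (HUVEC plus peripheral blood mononuclear cells) were TCA-fixed and stained 24 h post-dosing; activity fitted in both directions against DMSO controls.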

Assay [8] deals with human CYP19A1, CYP19A1 (gene 1588) (UniProt P11511). In words: NVS_ADME_hCYP19A1: NovaScreen (NVS) CYP450-related Enzyme Activity (ADME) Assay for human CYP19A1 (AID 2283098; active = hit-call score of the fitted dose curve at least 0.9, where 1 is the maximum;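 note: potency for inhibitors seen as loss of fluorescent enzyme signal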). Summed up: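 Primary testing was in duplicate at a single 10 uM concentration, with actives followed up in concentration-response series. Fluorescence read-out of recombinant enzyme activity at 0.5 h, cell-free. Acetonitrile was the negative-control baseline.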

Assay [9] has as its target human CYP1A1, CYP1A1 (gene 1543) (UniProt P04798). In words: NVS_ADME_hCYP1A1: NovaScreen (NVS) CYP450-related Enzyme Activity (ADME) Assay for human CYP1A1 (AID 2283100; active = hit-call score of the fitted dose curve at least 0.9, where 1 is the maximum). How it is done: NVS_ADME_hCYP1A1 is a biochemical, single-readout assay that uses extracted gene-proteins in a cell-free assay. Measurements were taken 1 hour after chemical dosing in a 96-well plate.NVS_ADME_hCYP1A1 is one of one assay component(s) measured or calculated from the NVS_ADME_hCYP1A1 assay. It is designed to make measurements of enzyme activity, a form of enzyme reporter, as detected with fluorescence intensity signals by Fluorescence technology.Data from the assay component NVS_ADME_hCYP1A1 was analyzed into 1 assay endpoint. This assay endpoint, NVS_ADME_hCYP1A1, was analyzed in the positive analysis fitting direction relative to Acetonitrile as the negative control and baseline of activity. Using a type of enzyme reporter, loss-of-signal activity can be used to understand changes in the enzymatic activity as they relate to the gene CYP1A1. Furthermore, this assay endpoint can be referred to as a primary readout, because this assay has produced multiple assay endpoints where this one serves a enzymatic activity function. To generalize the intended target to other relatable targets, this assay endpoint is annotated to the cyp intended target family, where the subfamily is xenobiotic metabolism. […]

Where “and” joins values, the source holds several entries; their conditions need not be identical. Identical values can stand only once. Inconclusive results are not listed. Calls of active or inactive are those of the source. Rule for the calls, unless noted: active = hit-call score of the fitted dose curve at least 0.9, where 1 is the maximum; inactive = score below 0.9.

A word on the AC50: it is the midpoint of the concentration-response curve, whichever way the signal moves.

E-selectin (Homo sapiens), sequence (P16581 whole entry, looked up): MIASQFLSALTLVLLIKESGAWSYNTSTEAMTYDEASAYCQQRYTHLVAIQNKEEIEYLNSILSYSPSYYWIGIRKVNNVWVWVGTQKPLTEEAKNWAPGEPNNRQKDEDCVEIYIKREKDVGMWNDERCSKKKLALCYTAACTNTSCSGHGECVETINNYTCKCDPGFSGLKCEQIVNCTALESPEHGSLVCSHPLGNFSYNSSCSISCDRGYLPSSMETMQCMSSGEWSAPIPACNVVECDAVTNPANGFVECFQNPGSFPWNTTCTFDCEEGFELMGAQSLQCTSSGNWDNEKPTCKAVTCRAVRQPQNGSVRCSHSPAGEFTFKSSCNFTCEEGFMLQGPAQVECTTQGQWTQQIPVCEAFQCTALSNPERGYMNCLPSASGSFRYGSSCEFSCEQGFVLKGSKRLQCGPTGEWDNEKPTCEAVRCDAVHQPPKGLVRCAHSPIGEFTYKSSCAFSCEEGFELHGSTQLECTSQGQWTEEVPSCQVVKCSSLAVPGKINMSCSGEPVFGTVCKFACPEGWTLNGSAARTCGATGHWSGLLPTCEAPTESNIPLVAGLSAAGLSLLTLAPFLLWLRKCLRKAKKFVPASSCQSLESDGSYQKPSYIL
human CYP19A1, CYP19A1 (gene 1588), sequence (P11511 whole entry, looked up): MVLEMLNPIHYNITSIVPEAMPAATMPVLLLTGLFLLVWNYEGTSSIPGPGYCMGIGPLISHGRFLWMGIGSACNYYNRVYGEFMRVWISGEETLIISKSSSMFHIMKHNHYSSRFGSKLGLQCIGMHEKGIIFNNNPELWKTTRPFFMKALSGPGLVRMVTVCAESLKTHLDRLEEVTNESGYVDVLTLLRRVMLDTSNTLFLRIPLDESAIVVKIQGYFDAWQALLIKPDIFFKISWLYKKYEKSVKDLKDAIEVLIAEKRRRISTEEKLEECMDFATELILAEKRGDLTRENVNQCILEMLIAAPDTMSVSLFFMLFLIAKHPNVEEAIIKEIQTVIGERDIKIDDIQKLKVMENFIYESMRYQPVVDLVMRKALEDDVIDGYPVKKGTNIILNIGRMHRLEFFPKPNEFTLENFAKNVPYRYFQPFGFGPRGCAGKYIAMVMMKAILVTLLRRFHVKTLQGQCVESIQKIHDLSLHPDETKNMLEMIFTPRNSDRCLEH
human CYP1A1, CYP1A1 (gene 1543), sequence (P04798 whole entry, looked up): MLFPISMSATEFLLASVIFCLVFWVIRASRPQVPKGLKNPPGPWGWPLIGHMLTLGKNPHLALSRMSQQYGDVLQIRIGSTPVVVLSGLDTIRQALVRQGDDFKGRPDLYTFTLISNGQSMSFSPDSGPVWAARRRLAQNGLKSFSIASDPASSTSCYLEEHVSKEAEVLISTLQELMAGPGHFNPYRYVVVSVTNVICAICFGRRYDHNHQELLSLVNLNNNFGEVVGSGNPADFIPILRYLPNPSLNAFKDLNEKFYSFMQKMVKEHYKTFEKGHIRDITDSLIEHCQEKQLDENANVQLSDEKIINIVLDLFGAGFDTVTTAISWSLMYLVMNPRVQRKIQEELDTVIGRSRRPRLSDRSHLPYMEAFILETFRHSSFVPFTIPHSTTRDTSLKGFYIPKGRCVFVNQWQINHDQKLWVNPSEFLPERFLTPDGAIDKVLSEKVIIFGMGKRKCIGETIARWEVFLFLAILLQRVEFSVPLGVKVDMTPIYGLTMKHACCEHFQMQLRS

As to `Cc1cc(C)c(O)c(C(C)(C)C)c1`, the AC50 in assay [1] was 30.8 µM (active); in assay [2], 28.8 µM (active); in assay [4], 31.7 µM (active); in assay [6], 31.2 µM (active); in assay [7], 35.1 µM (active). Further, the result in assay [3] and in [5] was inactive.

Turning to `CCN(CCO)S(=O)(=O)C(F)(F)C(F)(F)C(F)(F)C(F)(F)C(F)(F)C(F)(F)C(F)(F)C(F)(F)F`, the half-maximal activity concentration (AC50) was 18.8 µM (active) and 18.3 µM (active) in assay [1]; 39.9 µM (active) and 22.9 µM (active) in [4]; 23.6 µM (active) and 18.6 µM (active) in assay [6]; 30 µM (active) and 27.9 µM (active) in assay [7]. Also, the outcome in assay [2] and in [3] was inactive.

Regarding `CCN(CC)c1ccc(C=O)cc1`, the outcome in [1], in [2], in assay [3], in [4], in assay [5] and in assay [6] was inactive. The outcome in assay [7] was inactive.

Regarding `O=C(O)CCC(F)(F)C(F)(F)C(F)(F)C(F)(F)C(F)(F)C(F)(F)C(F)(F)F`, the outcome in assay [1], in assay [2], in assay [3], in assay [4], in assay [6] and in assay [7] was inactive.

Take `CCN(CC)c1ccc(C=O)c(O)c1`: the result in [1], in assay [2], in assay [4], in assay [6] and in [7] was inactive.

`O=C(Cl)C(F)(F)C(F)(F)C(F)(F)C(F)(F)C(F)(F)C(F)(F)C(F)(F)F`: the outcome in assay [1], in assay [2], in [4], in [5], in assay [6] and in [7] was inactive.

In the case of `O=C(O)C(F)(F)OC(F)(F)C(F)(F)OC(F)(F)C(F)(F)OC(F)(F)F`, the result in assay [1], in assay [2], in assay [4], in [6] and in assay [7] was inactive.

`COC(F)(C(F)F)C(F)(F)F` (stereo not drawn): the result in [1], in assay [2], in assay [4], in assay [5], in [6] and in assay [7] was inactive.

For the molecule `Cc1cnccn1`, the result in assay [1], in [2], in assay [4], in [5], in [6] and in assay [7] was inactive.

Consider `CCN(CC)c1ccc(N=Nc2ccccc2)cc1`, for which the AC50 in [1] was 30.2 µM (active); in assay [2], 13.8 µM (active); in assay [4], 20 µM (active); in [6], 12.7 µM (active); in [7] it was 29.5 µM (active).

Consider `O=C(O)CCC(F)(F)C(F)(F)C(F)(F)F`, for which the outcome in [1], in assay [2], in [4], in [5], in [6] and in assay [7] was inactive.

Regarding `Cc1cc(O)c(C(C)(C)C)cc1C(C)(C)C`, the AC50 in assay [1] is 7.3 µM (active); in [2], 5.34 µM (active); in assay [4], 3.79 µM (active); in assay [6] it was 3.82 µM (active); in assay [7] it was 6.3 µM (active).

As to `O=C=Nc1cccc2c(N=C=O)cccc12`, the result in assay [1], in assay [2], in assay [4], in assay [6] and in [7] was inactive.

On to `CC(C)Nc1ccc(NC(C)C)c2c1C(=O)c1ccccc1C2=O`, for which the AC50 in assay [8] was 3.18 µM (active).

Take `CCCCCCCCn1sc(Cl)c(Cl)c1=O`: the result in assay [9] was inactive.

Consider `CC(C)(C)c1cc(CCC(=O)NCCCCCCNC(=O)CCc2cc(C(C)(C)C)c(O)c(C(C)(C)C)c2)cc(C(C)(C)C)c1O`, for which the result in [1], in [2], in [4], in [6] and in assay [7] was inactive.

As for `CCc1cc(Cc2cc(CC)c(N)c(CC)c2)cc(CC)c1N`, the AC50 in assay [8] is 1.7 µM (active).

In the case of `OCC(F)(F)C(F)(F)C(F)(F)C(F)(F)C(F)(F)C(F)(F)CO`, the result in [1], in [2], in assay [4], in assay [6] and in assay [7] was inactive.

In the case of `CCN(CC)c1ccc2c(c1)Oc1cc(N(CC)CC)ccc1C21OC(=O)c2ccccc21`, the outcome in assay [1], in assay [2] and in assay [7] was inactive. In addition, the AC50 in assay [4] is 6.68 µM (active); in [6], 10 µM (active).

For `OCC(O)CC(F)(F)C(F)(F)C(F)(F)C(F)(F)F` (stereo not drawn), the result in [1], in [2], in assay [4], in assay [6] and in assay [7] was inactive.
